Outcome and Potency data for seven molecules are collected here from PubChem BioAssay (Tox21).

Records with an inconclusive call do not appear. Values without a mark were called inactive. Active and inactive are the calls of the source. Unless noted, calls come from the whole dose curve; as a rule, active = well fitted curve in the direction sought with a large enough effect in the repeat runs; inconclusive = weak or mixed curves; inactive = no such curve, though single readings can be large; an effect the other way counts as inactive or inconclusive.

Assay [1] in a line: qHTS assay to identify small molecule antagonists of the vitamin D receptor (VDR) signaling pathway - cell viability counter screen (AID 743225). Note: nearly all actives have a fitted effect of over 50% in size. In short, it runs like this: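 Cytotoxicity toward the VDR-bla HEK 293T line was scored by ATP-based CellTiter-Glo luminescence, read in the wells already used for the beta-lactamase readout after 16 h compound treatment under 3 nM 1-alpha,25-dihydroxyvitamin D3 stimulation.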

A short description of assay [2]: qHTS assay to identify small molecule agonists of the NFkB signaling pathway (AID 1159509; active = well fitted curve in the direction sought with a large enough effect in the signal ratio in the repeat runs, not every such curve was filed as active; the % refers to the signal ratio; note: series mostly up to about 61 µM). The procedure, abridged: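 Beta-lactamase reporter assay run in quantitative high-throughput format on an NF-kB-responsive ME-180 line, with 5 hr compound treatment and a FRET-based blue/green fluorescence readout.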
(Quantitative high-throughput screening tests each substance at several concentrations.)

Assay [3] can be described thus: qHTS assay to identify small molecule agonists of the NFkB signaling pathway - cell viability counter screen (AID 1159515; calls by dose curve; note: series mostly up to about 61 µM; nearly all actives have a fitted effect of over 55% in size). In short, it runs like this: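 Tox21 library compounds were tested for cytotoxicity against NFkB-bla ME-180 cells during a 5 hr exposure at 37 C. CellTiter-Glo luminescence served as the viability read-out.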
A short description of assay [4]: qHTS assay to identify small molecule agonists of the endoplasmic reticulum stress response signaling pathway (AID 1159516; active = well fitted activation curve with a large enough effect in the signal ratio in the repeat runs, not every such curve was filed as active; the % refers to the signal ratio). In short, it runs like this: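 Fluorescence at 460 and 530 nm (405 nm excitation) reports beta-lactamase from an ER stress response element in HeLa cells treated 5 hr at 37 C.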
Assay [5] in a line: qHTS assay to identify small molecule agonists of the endoplasmic reticulum stress response signaling pathway - cell viability counter screen (AID 1159517; calls by dose curve; note: series mostly up to about 61 µM; nearly all actives have a fitted effect of over 50% in size). The procedure, abridged:
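Steps: seed 1,500 ESRE-bla HeLa cells per well; incubate overnight at 37 C, 5% CO2; add compounds in DMSO for 5 hr; run FRET substrate 2 hr RT; add CellTiter-Glo, wait 30 min, read luminescence.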

A short description of assay [6]: qHTS assay to identify small molecule antagonists of the retinoid-related orphan receptor gamma (ROR-gamma) signaling pathway - cell viability counter screen (AID 1159520). Note: nearly all actives have a fitted effect of over 50% in size. In short, it runs like this: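 Tet-on ROR gamma CHO cells were given compounds for 2 hr, then doxycycline hyclate at 1 uM final, and incubated 16 hr at 37 C. Viability was measured as ATP content by CellTiter-Glo luminescence.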

In assay [7] the target is Nuclear receptor ROR-gamma (Homo sapiens) (UniProt P51449). The assay can be described thus: qHTS assay to identify small molecule antagonists of the retinoid-related orphan receptor gamma (ROR-gamma) signaling pathway (AID 1159521;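 note: CHO cells with doxycycline inducible ROR-gamma driving an RORE luciferase reporter; top concentration of the series differs between compounds; nearly all actives have a fitted effect of over 50% in size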). The procedure, abridged: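 Readout: ONE-Glo luciferase luminescence, 30 min at room temperature. System: Tet-on RORγ CHO, RORE-LUC. Sequence: compound 2 h, doxycycline 1 uM final, 16 h at 37 C.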

The nature of assay [8]: qHTS assay to identify small molecule agonists of the AP-1 signaling pathway - cell viability counter screen (AID 1159525; calls by dose curve; note: nearly all actives have a fitted effect of over 55% in size). In short, it runs like this:
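Same-well cytotoxicity counter screen of the Tox21 10K library in ME-180 cells. The readout is ATP-dependent luminescence after 5 h compound treatment. Data are normalised to DMSO and tetra n-octyl ammonium bromide controls.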

Assay [9] in a line: qHTS assay to identify small molecule agonists of the AP-1 signaling pathway (AID 1159526; calls by dose curve).
The target of assay [10] is Retinoic acid receptor RXR-alpha (Homo sapiens) (UniProt P19793). The assay can be described thus: qHTS assay to identify small molecule agonists of the RXR signaling pathway (AID 1159527; calls by dose curve; note: nearly all actives have a fitted effect of over 35% in size). The procedure, abridged: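 Reporter activation is measured as beta-lactamase activity via FRET substrate cleavage (emission 460/530 nm) in HEK 293T cells expressing an RXR-alpha-driven bla construct, following 16 hr compound exposure at 37 C.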
Retinoic acid receptor RXR-alpha (Homo sapiens), sequence (P19793 whole entry, looked up): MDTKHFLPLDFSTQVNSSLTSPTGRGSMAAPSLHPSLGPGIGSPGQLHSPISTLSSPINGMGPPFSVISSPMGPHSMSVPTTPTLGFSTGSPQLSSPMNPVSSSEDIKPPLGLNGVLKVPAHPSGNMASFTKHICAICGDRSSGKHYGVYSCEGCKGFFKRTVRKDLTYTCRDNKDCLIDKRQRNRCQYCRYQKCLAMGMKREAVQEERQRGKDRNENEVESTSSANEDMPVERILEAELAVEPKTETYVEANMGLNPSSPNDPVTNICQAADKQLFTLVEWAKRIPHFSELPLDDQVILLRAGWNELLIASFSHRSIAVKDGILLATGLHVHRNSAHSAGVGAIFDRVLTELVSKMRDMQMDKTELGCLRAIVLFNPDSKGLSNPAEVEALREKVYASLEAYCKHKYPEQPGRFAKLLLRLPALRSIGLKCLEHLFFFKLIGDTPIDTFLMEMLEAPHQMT

A short description of assay [11]: qHTS assay to identify small molecule agonists of the RXR signaling pathway - cell viability counter screen (AID 1159529). In short, it runs like this:
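Tox21 10K compounds were tested for cytotoxicity against GeneBLAzer RXR-alpha HEK 293T cells grown in 2% charcoal-stripped FBS. Exposure lasted 16 hr at 37 C, 5% CO2; viability read by CellTiter-Glo luminescence.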

Assay [12] is described as follows: qHTS assay to identify small molecule antagonists of the retinoid acid receptor (RAR) signaling pathway - cell viability counter screen (AID 1159551). Note: nearly all actives have a fitted effect of over 35% in size. The procedure, abridged: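 In this counter screen, the RARE-luciferase line C3RL4 was exposed for 6 h at 37 C and 5% CO2 to compounds with retinol at 1 uM final. Cellular ATP, read by luminescence, served as the viability measure.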

A short description of assay [13]: qHTS assay to identify small molecule antagonists of the retinoic acid receptor (RAR) signaling pathway (AID 1159552; note: nearly all actives have a fitted effect of over 50% in size). The procedure, abridged: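 Overnight-plated C3RL4 reporter cells get compound, then retinol to 1 uM final; plates sit 6 hr at 37 C, 5% CO2. A luciferase reagent is added and light output recorded after 30 min at room temperature.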
Assay [14] is described as follows: qHTS assay to identify small molecule agonists of the retinoic acid receptor (RAR) signaling pathway (AID 1159553). Note: potency is the fitted concentration of half-maximal effect. In short, it runs like this:
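In this cell-based screen, 1,000 C3RL4 cells per well were cultured overnight, dosed with test chemicals in DMSO for 6 hr, and assessed for RARE luciferase luminescence.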

Assay [15] is described as follows: qHTS assay to identify small molecule antagonists of the estrogen related receptor (ERR) signaling pathway from Tox21 library - cell viability counter screen (AID 1224834). Note: nearly all actives have a fitted effect of over 30% in size. In short, it runs like this:
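Counter screen run in ERR cells (2,000 cells/well): cells pre-incubated 6 h, then treated with compounds for 17.5 h at 37 C. Fluorescence was read 30 min after CellTiter-Fluor addition.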

Assay [16] concerns the target Luciferin 4-monooxygenase (Photinus pyralis) (UniProt P08659). Nature of the assay: qHTS assay to identify small molecule inhibitors of firefly luciferase (AID 1224835). Note: nearly all actives have a fitted effect of over 25% in size. Note: potency is the fitted concentration of half-maximal effect. The procedure, abridged:
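Biochemical qHTS: compounds run as interplate titrations against purified firefly enzyme, with D-luciferin and ATP each at its KM concentration. Light output recorded by CCD imaging.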

A short description of assay [17]: qHTS assay to identify small molecule agonists of the constitutive androstane receptor (CAR) signaling pathway - cell viability counter screen (AID 1224836). Note: series mostly up to about 92 µM; nearly all actives have a fitted effect of over 45% in size. In short, it runs like this:
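Fluorescence from CellTiter-Fluor indicates live cells after 23 h exposure. The human hepatoma line expresses hCAR and a CYP2B6-2.2kb reporter. Incubation medium contains 0.75 uM PK11195 (final).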

Assay [18] is described as follows: qHTS assay to identify small molecule antagonists of the constitutive androstane receptor (CAR) signaling pathway - cell viability counter screen (AID 1224837). Note: series mostly up to about 92 µM; nearly all actives have a fitted effect of over 45% in size. The procedure, abridged: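 CITCO at 50 nM final was added alongside compounds (15 concentrations) to double-stable hCAR/CYP2B6-2.2kb HepG2 cells. Following 23 hr at 37 C, cell viability was quantified by CellTiter-Fluor fluorescence intensity.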

Assay [19] addresses Nuclear receptor subfamily 1 group I member 3 (Homo sapiens) (UniProt Q14994). The assay can be described thus: qHTS assay to identify small molecule antagonists of the constitutive androstane receptor (CAR) signaling pathway (AID 1224838). Note: nearly all actives have a fitted effect of over 40% in size. The procedure, abridged: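 Inhibition of CITCO-driven (50 nM final) CYP2B6 reporter expression is measured in HepG2 cells stably carrying hCAR. Fifteen compound concentrations are applied for 24 h at 37 C, followed by luciferase luminescence.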

Assay [20] shares this target. The assay can be described thus: qHTS assay to identify small molecule agonists of the constitutive androstane receptor (CAR) signaling pathway (AID 1224839). For activation: series mostly up to about 92 µM. Note: nearly all actives have a fitted effect of over 15% in size. Note: potency is the fitted concentration of half-maximal effect. In short, it runs like this:
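Stable hCAR/CYP2B6-2.2kb HepG2 line in DMEM with 10% FBS; compounds (15 concentrations) and 0.75 uM PK11195 final, 24 h at 37 C/5% CO2, then ONE-Glo luminescence after 30 min.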

Luciferin 4-monooxygenase (Photinus pyralis), sequence (P08659 whole entry, looked up): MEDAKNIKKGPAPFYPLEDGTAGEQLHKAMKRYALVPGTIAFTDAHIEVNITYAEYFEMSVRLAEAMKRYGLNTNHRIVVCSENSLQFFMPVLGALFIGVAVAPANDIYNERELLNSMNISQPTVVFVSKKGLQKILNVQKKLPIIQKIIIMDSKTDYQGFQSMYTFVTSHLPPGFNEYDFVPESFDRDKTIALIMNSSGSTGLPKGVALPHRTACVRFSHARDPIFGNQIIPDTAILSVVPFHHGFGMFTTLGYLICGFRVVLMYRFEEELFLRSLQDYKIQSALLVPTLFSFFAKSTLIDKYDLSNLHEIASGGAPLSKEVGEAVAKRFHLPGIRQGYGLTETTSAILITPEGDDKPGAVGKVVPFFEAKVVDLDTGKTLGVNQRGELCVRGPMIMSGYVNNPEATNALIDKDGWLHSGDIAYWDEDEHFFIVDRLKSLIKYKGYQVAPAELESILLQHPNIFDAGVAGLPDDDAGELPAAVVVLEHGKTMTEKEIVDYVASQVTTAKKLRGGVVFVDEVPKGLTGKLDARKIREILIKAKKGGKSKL
Nuclear receptor subfamily 1 group I member 3 (Homo sapiens), sequence (Q14994 whole entry, looked up): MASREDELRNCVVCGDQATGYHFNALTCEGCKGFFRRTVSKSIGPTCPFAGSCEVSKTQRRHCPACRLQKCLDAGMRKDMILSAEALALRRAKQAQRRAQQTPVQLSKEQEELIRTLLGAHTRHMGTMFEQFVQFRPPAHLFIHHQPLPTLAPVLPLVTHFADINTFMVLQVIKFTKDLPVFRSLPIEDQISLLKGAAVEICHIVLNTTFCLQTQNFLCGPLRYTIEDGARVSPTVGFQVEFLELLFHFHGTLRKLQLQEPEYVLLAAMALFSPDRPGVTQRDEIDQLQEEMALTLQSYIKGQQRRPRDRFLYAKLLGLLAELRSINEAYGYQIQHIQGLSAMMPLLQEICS

Take `CCN1CCCC1CN` (stereo not drawn): the outcome in assay [1], in [2], in assay [3], in assay [4], in [5] and in [6] was inactive. For the same molecule, the molecule was classed as inactive in assay [7], in assay [8], in assay [9], in assay [11], in [12] and in assay [13]. The result in assay [15], in assay [17] and in assay [18] was inactive. The Potency entry in [10], in [14], in assay [16] and in [19] was “inactive” each time.
With `O=C(Cl)c1ccccc1[N+](=O)[O-]`, the call in assay [1], in [2], in assay [3], in assay [4], in [5] and in assay [6] was inactive. Moreover, the outcome in [7], in [8], in [9], in assay [11], in assay [12] and in assay [13] was inactive. The molecule was classed as inactive in assay [15], in assay [17] and in assay [18]. Besides, the Potency entry in [10], in [14], in assay [16] and in [19] was “inactive” in each case.
As for `O=C=NCC1CCCC(CN=C=O)C1` (stereo not drawn), the outcome in [1], in [2], in assay [3], in assay [4], in assay [5] and in assay [6] was inactive. The result in assay [7], in [8], in assay [9], in assay [11], in assay [12] and in assay [13] was inactive. The molecule was called inactive in assay [15], in [17] and in assay [18]. Besides, the Potency entry in assay [10], in assay [14], in assay [16], in assay [19] and in assay [20] was “inactive” in each case.
`OCC1CCC(CO)CC1` (stereo not drawn): the molecule was called inactive in assay [1], in assay [2], in [3], in [4], in assay [5] and in assay [6]. The outcome in [7], in assay [8], in [9], in [11], in [12] and in [13] was inactive. Moreover, the result in assay [15], in assay [17] and in [18] was inactive. The Potency entry in assay [10], in assay [14], in assay [16], in assay [19] and in [20] was “inactive” each time.
Turning to `ONc1ccccc1`, the result in [1], in [2], in assay [3], in [4], in [5] and in [6] was inactive. Besides, the call in assay [7], in assay [8], in assay [9], in [11], in assay [12] and in [13] was inactive. Further, the molecule was classed as inactive in [15], in [17] and in assay [18]. In addition, the Potency result in assay [10] and in assay [19] was “inactive” in each case. Also, the Potency in assay [14] was 24.1 µM (active); in assay [16] it was 22.2 µM (active); in assay [20], 60.5 µM (active).
Regarding `CC(=O)c1cc(C)oc1C`, the outcome in assay [1], in assay [2], in assay [3], in assay [4], in assay [5] and in assay [6] was inactive. The molecule was called inactive in [7], in [8], in assay [9], in [11], in [12] and in assay [13]. In addition, the molecule was called inactive in assay [15], in [17] and in assay [18]. The Potency entry in assay [10], in [14], in assay [16], in [19] and in [20] was “inactive” in each case.
As for `C[C@]12CCC(=O)C=C1CC[C@H]1[C@@H]3CC[C@](O)(C(=O)CO)[C@@]3(C)C[C@H](O)[C@@]12F`, the result in [1], in assay [2], in assay [3], in assay [4], in assay [5] and in assay [6] was inactive. The call in [7], in assay [8], in [9], in [11], in assay [12] and in assay [13] was inactive. Also, the molecule was called inactive in assay [15], in [17] and in assay [18]. In addition, the Potency result in assay [10], in [14], in assay [16], in [19] and in [20] was “inactive” throughout.
